Potency and activity change, negative = cytotoxicity data for 52 molecules are collected here from PubChem BioAssay AID1745849 (National Center for Advancing Translational Sciences (NCATS), 2022).

Screen size: about 2,100 compounds; about 320 (15%) were called active. Roughly 52% stayed inconclusive and do not appear here. The call rests on the fitted dose curve; in most records, active means well fitted cell-killing curve with a large enough effect; inconclusive means small, poorly fitted or top-dose-only effect, or effect the other way; inactive means flat fitted curve, though single readings scatter. The list shows a part of the results.
On the % scale 0 is the no-effect control and ±100 the full control effect; potency means the concentration at half of the fitted maximal effect.

This assay can be described thus: Viability Counterscreen for CMV-Luciferase Assay of Inhibitors of ATXN expression. Further: nearly all actives have a fitted effect of over 55% in size. The conditions noted are these: HEK-293 CMV-luciferase cells viability, protease fluorescence, 24 h; series mostly up to 57.5 µM. An excerpt:
PI: Daniel Scoles Ph.D. University of Utah School of Medicine, Salt Lake City, Utah MLPCN Grant: NS073009 Spinocerebellar ataxia type 2 (SCA2) is a multisystem neurodegenerative disease caused by a dominantly acting mutation leading to expansion of a polyQ domain in the ataxin-2 protein (ATXN2). SCA2 patients develop progressive ataxia and later lose function in other neuronal systems. Prominent parkinsonian signs develop in some patients. Like many neurodegenerative disorders, no symptomatic or disease-modifying treatments are known. The primary objective of the proposed research is to identify compounds inhibiting ATXN2 expression and to test them for efficacy in SCA2 mouse models. We have developed a cell-based assay paired with an in vivo mouse model using identical luciferase expression constructs. This approach takes advantage of an ATXN2-luciferase transgene, with the luciferase gene flanked by the upstream and downstream portions of the ATXN2 gene. Here we describe a 5-7 dose quantitative high thoroughput screen (qHTS) for compounds lowering ATXN2 expression. We screened the NIH Molecular Libraries Small Molecule Repository (MLSMR) and NCGC's mechanistically annotated (MIPE) and drug repurposing (NPC) collections of compounds for lowering expression of an ATXN2-luciferase reporter in HEK-293 cells. The assay is a multiplexed cell viability assay to ensure target reduction in the absence of cytotoxicity. Secondary qHTS assays included a CMV-luciferase reporter expressed in HEK-293 cells as well as a biochemical assay using recombinant luciferase to detect inhibitors of the reporter enzyme. Compounds that inhibit ATXN2 expression but is not cytotoxic were selected for confirmatory and secondary screens.
PROTOCOL TABLE (as described by Inglese J, Shamu CE and Guy RK. 2007) SEQUENCE No. (e.g., 1, 2, 3, etc.); […] (e.g., Cells, Incubation, Reagent, etc.); VALUE; DESCRIPTION. 1; Cells; 4 uL; white, solid bottom, 1536-well Greiner assay plate. 2; Incubation; 2 hr; 37 degree C in 5% humidified CO2. 3; Compounds; 23 nL; Kalypsis pintool (Wako USA) equipped with a 1536-well pin head. 4; Incubation; 24 hr; 37 degree C in 5% humidfified CO2. 5; Reagent; 1 uL; Gly-Phe-7-Amino-4-trifluoromethylcoumarin. 6; Incubation; 30 min; 37 degree C in 5% humidfified CO2. 7; Detection; Fluorescence; Viewlux plate reader (PerkinElmer). 8; Reagent; 3 uL; SteadyGlo luciferase solution (Promega). 9; Incubation; 5 min; room temperature. 10; Detection; Luminescence; ViewLux plate reader (PerkinElmer). NOTES (numbers refer to Sequence numbers above) 1. HEK-293 cells expressing CMV-luciferase reporter (designated as SC cells) were suspended in phenol-red free DMEM and dispensed in assay plates using a Multidrop Combi dispenser (Thermo Fisher Scientific). 2. Assay plates were incubated. Evaporation was prevented by covering assay plates with metal lids containing holes to allow gas diffusion. 3. Compounds were added in a dose response manner with the final concentrations of 57, 11.4, 2.28, 0.46, 0.091, 0.018, 0.0037 uM. Vehicle-only plates, with DMSO being pin-transferred to columns 5-48, were inserted uniformly at the beginning and the end of each library to monitor and record any shifts in assay performance. 5. 125 uM Gly-Phe-7-Amino-4-trifluoromethylcoumarin (MP Biomedicals) working concentration was used at a final concentration of 25 uM. 7. To assess cell viability; the assay plates were read using the ViewLux high-throughput CCD imager (PerkinElmer), wherein single end-point fluorescence measurement was acquired (excitation 405/10; emission 540/25 nm). 8. Detection reagent SteadyGlo Luciferase (Promega) was added to the assay plate. 10. Luminescence is then measured on the ViewLux imager equipped with a clear emission filter using a 2 sec exposure. […]
(The purpose of a counterscreen is to sort out artefacts and off-target activity.)
For the molecule `COC12C(COC(N)=O)C3=C(C(=O)C(C)=C(N)C3=O)N1CC1C2N1C` (configuration not stated), the Potency was 12.6 µM (active). On to `C[C@H]1CCC[C@@H](O)CCC/C=C/c2cc(O)cc(O)c2C(=O)O1`, for which the Potency was 1.58 µM (active). For `COc1ccc(CC2NCC(O)C2OC(C)=O)cc1` (configuration not stated), the Potency was 0.282 µM (active). Regarding `O=c1[nH]c2ccccc2n1C1CCN(C(CCc2ccccc2)c2nnnn2C2CCCC2)CC1` (configuration not stated), the Potency is 11.2 µM (active).

In the case of `N[C@@H](Cc1ccc(N(CCCl)CCCl)cc1)C(=O)O`, the Potency is 12.6 µM (active). Still for that read-out and setting: then `CSCCC(c1nnnn1-c1c(C)cccc1C)N1CCC2(CC1)C(=O)NCN2c1ccccc1` (configuration not stated), with 28.2 µM (active); and `c1ccc2sc(N3CCNCC3)nc2c1`, with “inactive”. Still for that read-out and setting: then `CCC(C)N1C(=O)/C(=C\c2cnc(N(C)C)nc2)C(=O)NC1=S` (configuration not stated), with “inactive”; and `CC1OC(OC2C(O)CC(OC3C(O)CC(OC4CCC5(C)C(CCC6C5CCC5(C)C(C7=CC(=O)OC7)C(O)CC65O)C4)OC3C)OC2C)CC(O)C1O` (configuration not stated), with 0.251 µM (active). `O=C(CSC1c2ccccc2-c2ccccc21)N/N=C/c1ccccc1O`: the Potency is 3.55 µM (active).

Take `C[C@H]1CCC[C@H](O)CCCCCc2cc(O)cc(O)c2C(=O)O1`: the activity change, negative = cytotoxicity was -5.55% [at 11.4 µM] (inactive). `COC(=O)c1nc(-c2ccc3c(n2)C(=O)C(N)=C(OC)C3=O)c(N)c(-c2ccc(OC)c(OC)c2O)c1C`: the Potency is 20 µM (active). Regarding `CC(=O)OC1CC2(O)C3CCC4CC(O)CCC4(C)C3CCC2(C)C1C1=CC(=O)OC1` (configuration not stated), the Potency is 0.501 µM (active). Regarding `O=[N+]([O-])c1oc2ccc3ccccc3c2c1CCO`, the Potency is 20 µM (active). On the same count and under the same terms, for `C[C@@H]1O[C@@H](O[C@@H]2C=C3CC[C@@H]4C(CC[C@]5(C)[C@@H](c6ccc(=O)oc6)CC[C@]45O)[C@@]3(C)CC2)[C@H](O)[C@H](O)[C@H]1O` (some centres not stated) the value was 8.91 µM (active). For `O=C(Nc1ccc(OC(=O)N2CCCCC2)cc1)N1CCOCC1`, the Potency entry is “inactive”.

Regarding `Cc1ccc(/C=C2\C(=O)NC(=S)N(c3ccccc3F)C2=O)s1`, the Potency is 3.98 µM (active). For the molecule `COc1ccc(CCNCc2ccc(F)cc2)cc1OC`, the activity change, negative = cytotoxicity is -21.2% [at 11.4 µM] (inactive). Turning to `O=C(NN=Cc1ccc(N(CCCl)CCCl)cc1)c1cc(=O)[nH]c(=O)[nH]1`, the Potency entry is “inactive”.

As to `CC12CCC(O)CC1CCC1C2CCC2(C)C(C3=CC(=O)OC3)C(O)CC12O` (configuration not stated), the Potency is 7.94 µM (active). As to `CCCCCCC(=O)N/N=C/c1c(O)n(CCc2ccccc2)c(=O)[nH]c1=O`, the Potency was 8.91 µM (active). As for `O=C1NC(=O)N(CCc2ccc(F)cc2)C(=O)/C1=C/C=C/c1ccccc1`, the Potency is 7.94 µM (active). On the same count and under the same terms, for `C=CCCC[C@@H]1OC(=O)CNC(=O)C([C@@H](C)CC)NC(=O)[C@@H]2CCCN2C(=O)C([C@@H](C)CC)OC(=O)[C@H](Cc2ccccc2)N(C)C(=O)[C@H](C(C)C)NC(=O)C1(C)C` (some centres not stated) the value was 3.55 µM (active). Consider `CCC1(OC(=O)CN)C(=O)OCc2c1cc1n(c2=O)Cc2cc3ccccc3nc2-1` (configuration not stated), for which the activity change, negative = cytotoxicity was 14.6% [at 11.4 µM] (inactive). Regarding `Oc1c(Cl)cccc1Cc1cc(Cl)cc(Cl)c1O`, the Potency is 15.8 µM (active). With `CN1C2CCC1/C(=C/c1ccccn1)C(=O)/C2=C\c1ccccn1`, the Potency is 0.708 µM (active). Still for that read-out and setting: for `c1ccc(CNc2c3c(nc4ccccc24)CCC3)cc1` the value was “inactive”; for `COc1ccc2c(c1)C(c1ccc(N(CCCl)CCCl)cc1)=NCC2`, “inactive”. Same read-out and setting: then `C[C@H]1[C@@H](OS(=O)(=O)O)C[C@@H]2C[C@H]([C@@H](O)c3cc(=O)[nH]c(=O)[nH]3)NC3=NC[C@H]1N32`, with 12.6 µM (active); and `CCCCCCC(=O)N/N=C/c1c(O)n(CCCC)c(=S)[nH]c1=O`, with “inactive”; and `COc1ccc(CC2C(=O)NC(C)C(=O)N(C)C3C(=O)N(C)C(Cc4ccc(O)c(c4)Oc4ccc(cc4)C3O)C(=O)NC(C)C(=O)NC(C)C(=O)N2C)cc1` (configuration not stated), with 0.355 µM (active). On to `CCCCN=C[C@]12CCC(O)CC1(O)CCC1[C@@H]2CC[C@]2(C)[C@H](C3C=CC(=O)O3)CCC12O` (some centres not stated), for which the Potency was 1.78 µM (active). On to `COC1C(O)C(C)OC(OC2C(Oc3cccc4c(O)c5c(=O)oc6ccc(C)c7c(=O)oc(c34)c5c67)OC(C)C(O)C2O)C1O` (configuration not stated), for which the activity change, negative = cytotoxicity is 7.77% [at 11.4 µM] (inactive). Consider `O=C1NC(=O)C2(CCCc3ccc(N(CCCl)CCCl)cc32)N1` (configuration not stated), for which the Potency was 11.2 µM (active). Regarding `C[C@@H]1C[C@@H]([C@H](O)CC2CC(=O)NC(=O)C2)C(=O)[C@@H](C)C1`, the Potency was 1.78 µM (active). On to `CCC(C)(O)C(=O)OC1C(=O)OC2CC3C(C)=CC(=O)C(O)C3(C)C3C4(O)OCC23C1C(C)C4O` (configuration not stated), for which the Potency is 0.316 µM (active).

`Cc1ccc(-c2nc(N(C)C3CCN(C)CC3)c3ccccc3n2)cc1`: the Potency entry is “inactive”. On the same count and under the same terms, then `CN1C(=O)NC(=O)/C(=C\C=C\c2ccccc2[N+](=O)[O-])C1=O`, with 7.94 µM (active); and `C[C@]12CC[C@H](O)C[C@H]1CC[C@@H]1[C@@H]2CC[C@]2(C)[C@@H](C3=CC(=O)OC3)CC[C@]12O`, with 0.794 µM (active).

Turning to `CC12CCC3C(CCC4(O)CC(O)CCC34C=NO)C1(O)CCC2C1=COC(=O)C1` (configuration not stated), the Potency is 0.891 µM (active).

Consider `CCCCCn1c(=O)c(C(=O)NCc2ccccn2)c(O)c2ccccc21`, for which the activity change, negative = cytotoxicity was -15.5% [at 11.4 µM] (inactive). As for `COc1cccc2c1C(=O)c1c(O)c3c(c(O)c1C2=O)CC(O)(C(C)=NO)CC3OC1CC(N)C(O)C(C)O1` (configuration not stated), the Potency was 14.1 µM (active). For the molecule `COC(=O)C(O)(c1ccc(NC(=S)NC(=O)c2ccc(Cl)cc2Cl)c(C)c1)C(F)(F)F` (configuration not stated), the activity change, negative = cytotoxicity was 1.53% [at 11.4 µM] (inactive). Consider `Cc1cccc(C)c1-n1nnnc1C(c1cc2ccccc2o1)N1CCC(n2c(=O)[nH]c3ccccc32)CC1` (configuration not stated), for which the Potency was 7.94 µM (active). Still for that read-out and setting: for `CC(=NCCc1c[nH]c2ccccc12)c1c(O)n(Cc2ccccc2)c(=O)[nH]c1=O` the value was “inactive”. As to `C[C@]12CCC3C(CCC4=CC(O)CC[C@@]43/C=N/O)C1(O)CCC2C1=CC(=O)OC1` (some centres not stated), the Potency is 1.41 µM (active). Consider `CC1CC(C)CC(C)C(O)C(C#N)=CC=CCC(C2CCCC2C(=O)O)OC(=O)CC(O)C(C)C1` (configuration not stated), for which the Potency is 0.398 µM (active). `C1=NCCc2c1[nH]c1ccccc21`: the activity change, negative = cytotoxicity is 1.29% [at 11.4 µM] (inactive). As to `CC[C@@]1(O)C(=O)OCc2c1cc1n(c2=O)Cc2cc3c(NC(=O)CN)cccc3nc2-1`, the activity change, negative = cytotoxicity is 25.7% [at 11.4 µM] (inactive). Turning to `CCCCCOc1ccc(C)cc1CN(CCCl)CCCl`, the Potency is 22.4 µM (active). With `CC(C)(C)n1nnnc1C(CCc1ccccc1)N1CCC(n2c(=O)[nH]c3ccccc32)CC1` (configuration not stated), the Potency was 20 µM (active). Consider `CC(C)CNc1c2c(nc3ccccc13)CCC2`, for which the activity change, negative = cytotoxicity is -29.7% [at 11.4 µM] (inactive).
